The record followed here is the supplement of paper PMC3334620.

In all, about 33,000 sequences were measured (“E-score (-0.5 to 0.5)”: median about -0.053, highest 2% from about 0.37 on). Many of the other results were omitted from the sample, so the highest values are more common in it than they were.

Chain of UniProt P0CE41 (P0CE41 whole entry, the tested form may be a part): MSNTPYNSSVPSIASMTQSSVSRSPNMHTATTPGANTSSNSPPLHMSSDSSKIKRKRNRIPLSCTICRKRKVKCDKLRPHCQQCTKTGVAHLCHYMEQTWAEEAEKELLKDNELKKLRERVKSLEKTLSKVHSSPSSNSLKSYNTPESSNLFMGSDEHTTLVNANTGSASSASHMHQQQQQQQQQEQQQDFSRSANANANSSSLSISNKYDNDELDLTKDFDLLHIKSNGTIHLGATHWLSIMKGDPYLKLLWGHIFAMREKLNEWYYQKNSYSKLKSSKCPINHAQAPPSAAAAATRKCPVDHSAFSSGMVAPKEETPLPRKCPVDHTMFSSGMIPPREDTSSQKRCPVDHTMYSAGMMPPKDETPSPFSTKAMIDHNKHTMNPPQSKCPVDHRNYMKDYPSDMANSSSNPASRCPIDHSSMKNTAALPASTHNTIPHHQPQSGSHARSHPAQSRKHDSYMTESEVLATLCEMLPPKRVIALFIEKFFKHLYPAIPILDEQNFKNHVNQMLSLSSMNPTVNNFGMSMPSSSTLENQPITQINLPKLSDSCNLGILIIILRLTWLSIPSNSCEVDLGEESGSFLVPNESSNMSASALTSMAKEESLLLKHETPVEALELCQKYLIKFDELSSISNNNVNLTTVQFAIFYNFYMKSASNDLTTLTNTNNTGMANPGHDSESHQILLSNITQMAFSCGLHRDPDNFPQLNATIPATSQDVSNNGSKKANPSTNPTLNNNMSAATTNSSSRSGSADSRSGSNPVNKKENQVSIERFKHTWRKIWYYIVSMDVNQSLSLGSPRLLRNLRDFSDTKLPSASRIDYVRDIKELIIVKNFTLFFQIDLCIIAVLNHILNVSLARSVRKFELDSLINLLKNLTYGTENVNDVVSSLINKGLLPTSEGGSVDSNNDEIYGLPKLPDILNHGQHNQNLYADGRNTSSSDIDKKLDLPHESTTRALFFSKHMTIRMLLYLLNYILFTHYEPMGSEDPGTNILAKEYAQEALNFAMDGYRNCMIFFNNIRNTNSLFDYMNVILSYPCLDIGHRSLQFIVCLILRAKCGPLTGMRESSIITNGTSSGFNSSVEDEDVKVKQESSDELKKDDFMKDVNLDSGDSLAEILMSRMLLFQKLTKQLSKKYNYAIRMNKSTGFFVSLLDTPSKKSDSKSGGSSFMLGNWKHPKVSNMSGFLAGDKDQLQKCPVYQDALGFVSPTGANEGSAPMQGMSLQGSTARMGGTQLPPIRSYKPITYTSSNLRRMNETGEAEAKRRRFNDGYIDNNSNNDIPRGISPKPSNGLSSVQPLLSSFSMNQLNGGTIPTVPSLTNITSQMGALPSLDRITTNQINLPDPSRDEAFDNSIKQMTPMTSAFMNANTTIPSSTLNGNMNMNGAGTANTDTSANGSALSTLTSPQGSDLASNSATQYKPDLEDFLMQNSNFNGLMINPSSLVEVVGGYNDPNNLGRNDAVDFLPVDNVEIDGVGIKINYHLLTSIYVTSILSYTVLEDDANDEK

The experiment addresses Hap1 (UniProt P0CE41). Description: PBM E-score (8-mer binding enrichment) (E-score (-0.5 to 0.5)); higher = stronger / more preferred TF binding. Conditions: protein concentration: 200 nM; construct: GST-DNA-binding domain. Summed up:
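For each ungapped eight-base word taken together with its reverse complement, the Universal PBM Analysis Suite assigned an E-score. Binding data came from GST-tagged yeast transcription factors, applied at about 100-200 nM, on universal all-10-mer Agilent arrays made double-stranded by primer extension. Fluorescent anti-GST marked bound protein, and scans were normalised with masliner.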
With TCGTAAAA, the “PBM E-score” value amounted to 0.0494.
With AGGCCGAT, the “PBM E-score” value came out at 0.327.
Under GACGGACC stands 0.285; under ATTATCCG, 0.391.
The value for AACCCCGA was 0.456; that for CGGTCCTA was 0.33.
On to AACACCGA, for which the “PBM E-score” value came out at 0.446.
The value for CATCTCCA was -0.0795; that for ACATTCGC was 0.0143.
The value for CGCCCTCA was -0.149.
Under ACGAGCCG stands 0.0797.
On to AGAGGGCA, for which the “PBM E-score” value was -0.162.
ACCGCACG: the “PBM E-score” value was -0.0174.
The value for TACCGGCA was 0.353; that for AAAGCCCC was 0.106; that for TGGATGAA was -0.183.
Under CAGGAGAA stands -0.147; under AATCCCTG, -0.18; under CCGATCCG, 0.438.
The value for AGCCGGAT was 0.418.
GCCCTGAA: the “PBM E-score” value was 0.0376.
Under CTGACCGA stands 0.258; under GCCCGAAC, 0.298; under TATCGGAA, 0.409.
In the case of GGGCACAA, the “PBM E-score” value is -0.0367.
As to ACGAGCGG, the “PBM E-score” value was 0.161.
The value for AGGAAGTA was 0.0541.
The value for AGTGCTAA was 0.0956; that for CCGGATTA was 0.383.
Under CGGCTTTA stands 0.464; under CACATCGC, 0.0343.
For the sequence TGCGGTAA, the “PBM E-score” value worked out at 0.042.
Under GAGAGAGA stands -0.0161.
The value for ACTAAGCC was 0.094.
Under AAATGAAT stands -0.213; under CGGACATA, 0.489.
Turning to ATCGGATG, the “PBM E-score” value was 0.346.
The value for ACCCTGGC was -0.146; that for GTCGGACA was 0.347; that for ATTGAACC was -0.0801.
Under CGGCGTTC stands 0.235.
The value for ACGGAAAT was 0.432.
On to GCATTAGA, for which the “PBM E-score” value is -0.112.
The value for CTTCAAGA was -0.235; that for AGCCGAAC was 0.227.
Under AGAGTAAT stands 0.076; under GTCCGACA, 0.38; under GCCGAAAA, 0.345.
For CGACGGAG, the “PBM E-score” value is 0.287.
GCTTCATA: the “PBM E-score” value came to -0.0731.
Under CTACCGCA stands 0.108; under ATCTCCGG, 0.483; under CACGTCGG, 0.28.
The value for CTCCGGAC was 0.454; that for AGAGGAGA was -0.242; that for CGCTGGGA was 0.0217.
Under AGGTTATA stands -0.0688; under CGCCGCGA, 0.213.
Consider ACAGGTTC, for which the “PBM E-score” value came to -0.216.
Turning to AGTCGGAC, the “PBM E-score” value was 0.318.
Under CTCCGTAC stands 0.196.
With ACCCGCCA, the “PBM E-score” value was -0.0193.
Under CTGCAGAC stands -0.128; under CATCCGGC, 0.342.
The value for ATACTTCC was 0.162.
Under CGATTCAA stands -0.0364; under GGATATCC, 0.236; under GGGGCGCA, -0.255.
Regarding ATTCCGGC, the “PBM E-score” value is 0.37.
Under ACGTTATC stands 0.17; under CCGCCCGA, 0.37; under AGATGAAC, -0.115.
The value for GGGCGGAA was 0.267; that for AAAGCCGA was 0.426; that for GGCCCGGA was 0.409.
Under CGGCGGTA stands 0.428.
As for AGTCCCGG, the “PBM E-score” value was determined as 0.322.
Take AATAGATG: the “PBM E-score” value turned out to be -0.118.
Under GAAGCCGA stands 0.308; under ATAGTAGC, 0.0136; under CGGGTTTA, 0.474.
The value for CGTCCGCA was 0.228; that for AATTCCGC was 0.336; that for CCCTCGGC was 0.268.
The value for AGTCCACG was 0.0474; that for ACTTGGTG was -0.25.
In the case of AGACTTAA, the “PBM E-score” value came to -0.18.
On to AAGCAATA, for which the “PBM E-score” value is -0.0998.
As to CGTTCCGA, the “PBM E-score” value turned out to be 0.123.
ACACCGGC: the “PBM E-score” value was found to be 0.341.
The value for AATGCCGC was 0.295; that for TCCGCCCA was 0.209.
In the case of ACTACGCC, the “PBM E-score” value was determined as -0.098.
The value for AACTCGGC was 0.316; that for ATCGGGTC was 0.343.
Under GCTCCGGA stands 0.444; under CAACCTTC, -0.0289.
The value for ACGGCAAC was -0.0151; that for AGTCCGGG was 0.393.
Regarding ACTAGTAC, the “PBM E-score” value came to -0.173.
The value for AACCCCGG was 0.456; that for AAGCCGAG was 0.372; that for CGCGGAGA was 0.397.
Under CCCCGGGA stands 0.348; under CTACTAGC, 0.0698.
Turning to AAGACCGT, the “PBM E-score” value was 0.0453.
Under AAAAGCCT stands -0.221; under GACCCCGA, 0.285.
The value for GGCCGAGA was 0.401; that for TGGAGCAA was -0.195; that for AATACCGG was 0.451.
Under CTCCCGGC stands 0.33; under ACGCCGGG, 0.306.
